Test results as given in PubChem BioAssay AID651820 (National Center for Advancing Translational Sciences (NCATS), 2012).
About 12,000 (3.5%) of roughly 340,000 compounds were called active. Not shown: some 18% with an inconclusive outcome. Only a selection was taken, and actives are over-represented in it overall. A number with no mark means an inactive call. Calls follow the shape of the dose curve; as a rule, active = well fitted inhibition curve with a large enough effect; inconclusive = small, poorly fitted or top-dose-only effect, or another doubt; inactive = no such curve, though single readings can be large or run the other way.

Test: qHTS Assay for Inhibitors of Hepatitis C Virus (HCV)
Details: Huh7.5.1 HCVcc-Cre infection, luciferase reporter, 44 h; series mostly up to 41.8 µM; activity change, negative = inhibition: at the top concentration
Outline: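 Compounds are dispensed onto cells plated 4 h earlier at 1,000 per well, with HCVcc-Cre virus (about 0.5 moi) added next. Following 44 h of culture, luminescent signal is measured for 15 sec after 15 min with substrate at room temperature.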
% is scaled to controls: 0 for no effect and ±100 for the full control effect; potency is read from the fitted curve at half-maximal effect.

| Structure (SMILES) | activity change, negative = inhibition [%] | Potency |
| --- | --- | --- |
| O=C(NCCN1C(=O)S/C(=C\c2cccnc2)C1=O)c1cccc(OC(F)F)c1 | 1.89 | – |
| O=C(CN1CCc2cc3c(cc2C1)OCCCO3)Nc1ccccc1 | – | 11.2 µM (active) |
| COc1ccc(C(=O)CSc2nnc(-c3ccco3)o2)cc1 | -11.4 | – |
| CCOc1ccc2nc(NC(=O)CSc3nc4c(c(=O)n(C)c(=O)n4C)n3CC)sc2c1 | – | 3.98 µM (active) |
| CCN1CCN(C(=O)N(Cc2ccc(Cl)cc2)S(=O)(=O)c2ccc(C)cc2)CC1 | 13.5 | – |
| CN(C)C(=O)CCc1ccc2c3c([nH]c2c1)[C@]1(C)[C@@H](C(=O)N2CCOCC2)C[C@H](CC(=O)NCCc2ccccn2)C(=O)N1CC3 | – | inactive |
| COc1ccc(-c2c(-c3cc(OC)cc(OC)c3)n(C)c3ccc(-c4ccn[nH]4)cc23)cc1 | – | 11.2 µM (active) |
| N#C/C(=C/c1ccc(-c2ccccc2[N+](=O)[O-])o1)C(=O)NCCN1CCCCC1 | -12.9 | – |
| COC(=O)COc1ccc(S(=O)(=O)Nc2ccc(NC(C)=O)cc2)cc1 | 0.696 | – |
| O=C(CN1C(=O)C2C3CCC(C3)C2C1=O)Oc1ccc2ccccc2c1 (stereo not drawn) | 16.3 | – |
| COc1ccccc1C(=O)Nc1ccc(Nc2ccccc2)cc1 | 2.81 | – |
| O=C(CN1C(=O)NC(Cc2c[nH]c3ccccc23)C1=O)Nc1ccccc1C(F)(F)F (stereo not drawn) | 10.9 | – |
| C=C(C)COc1ccc(-c2nc(N)ncc2-c2ccccc2OC)c(O)c1 | – | 10 µM (active) |
| O=C(O)CN1CCN(C(c2ccccc2)c2ccccc2)CC1 | -3.12 | – |
| COc1cccc2sc(N(CCCN(C)C)C(=O)CCS(=O)(=O)c3ccccc3)nc12 | 17.2 | – |
| O=C(COC(=O)c1c(Cl)cccc1Cl)Nc1cccc(S(=O)(=O)NC2=NCCCCC2)c1 | -2.28 | – |
| Cn1c(=O)n(CCc2ccccc2)c(=O)c2c1nc1n2CCCN1c1ccccc1 | -15.1 | – |
| COc1cccc(CCNC(=O)COc2cccc3c2OC(C)(C)C3)c1 | -22 | – |
| O=C(Nc1cccc(C(F)(F)F)c1)c1ccc(N2CCNCC2)c([N+](=O)[O-])c1 | – | 12.6 µM (active) |
| Cc1cc(N2CCN(c3ccccc3)CC2)nc(N2CCOCC2)n1 | -27.5 | – |
| COc1ccc(Nc2ccc3ccccc3c2)cc1 | -3.86 | – |

| Structure (SMILES) | activity change, negative = inhibition [%] | Potency |
| --- | --- | --- |
| O=C(Cc1ccc(Cl)cc1)c1ccccc1 | 4.62 | – |
| CN(C)c1cc[n+](Cc2ccccc2)cc1 | – | 0.891 µM (active) |
| COc1ccc(S(=O)(=O)NCc2ccc(C(=O)N3CCC4(CC3)OCCO4)cc2)cc1 | 17.5 | – |
| O=C1NCC(Nc2ccccc2)C(=O)N1 (stereo not drawn) | 9.38 | – |
| Cc1nc2ccc(N)nc2nc1C | 25.2 | – |
| COC1=CC(=O)OC(C)(c2ccccc2)C1 (stereo not drawn) | 15.7 | – |
| Cc1ccnc(SCC(=O)Nc2cccc(S(=O)(=O)N3CCOCC3)c2)n1 | 2.31 | – |
| Clc1ccc(CSc2nnc(/C=C/c3ccccc3)o2)c(Cl)c1 | -3.62 | – |
| CCN(CC)CCCNC(=O)Cn1cnc2sc(C)c(S(=O)(=O)N3CCN(c4ncccn4)CC3)c2c1=O | -1.55 | – |
| C[C@]12c3[nH]c4ccc(Cl)cc4c3CCN1C(=O)[C@@H](CC(=O)NCCCn1ccnc1)C[C@@H]2C(=O)N1CCOCC1 | – | inactive |
| O=C(COC(=O)c1cccnc1Cl)NC12CC3CC(CC(C3)C1)C2 | 15 | – |
| COCCN(CCOC)S(=O)(=O)NC[C@H]1O[C@@H](n2cnc3c(N)ncnc32)[C@H](O)[C@@H]1O | 52.6 | – |
| CCOC(=O)N1CCN(CC(=O)c2c(C)[nH]c3ccccc23)CC1 | 3.72 | – |
| COc1ccc(Br)cc1CN(C)C(=O)C1CC(=O)N(C2CCCC2)C1 (stereo not drawn) | -3.77 | – |
| CN(C(=O)COC(=O)c1nc(Cl)ccc1Cl)C1CCS(=O)(=O)C1 (stereo not drawn) | -7.4 | – |
| Cc1ccc(NC(=O)C2CCCN(S(=O)(=O)c3c(C)noc3C)C2)c(C)c1 (stereo not drawn) | -11.6 | – |
| CC(C)(C)OC(=O)C[C@@H]1C/C=C\C[C@@H](CC(=O)N[C@H](CO)Cc2ccccc2)C(=O)NCCOC1=O | -14.5 | – |
| CCCCNC(=O)N(O)C1N(/N=C/c2ccc(N(C)C)cc2)C(=S)SC1(C)C (stereo not drawn) | 13.8 | – |
| CCOC(=O)C(C)n1cnc2sc(C)c(C)c2c1=O (stereo not drawn) | 1.73 | – |
| O=C(NOCc1ccccc1)c1cccc([N+](=O)[O-])c1 | 3.65 | – |
| COc1ccc(S(=O)(=O)NCCOc2ccccc2)cc1F | 1.65 | – |

| Structure (SMILES) | activity change, negative = inhibition [%] | Potency |
| --- | --- | --- |
| CCC(C)NCCOCCOc1ccc(Br)cc1C (stereo not drawn) | – | 11.2 µM (active) |
| O=C(COC(=O)c1ccc(Br)o1)NC12CC3CC(CC(C3)C1)C2 | 7 | – |
| CC1(C)C(=O)CCC2(C)C1=CCC1C2C(=O)CC2(C)C1CCC2(O)C(=O)CO (stereo not drawn) | 9.92 | – |
| Cc1ccc(Nc2c(O)nc[nH]c2=O)cc1C | 8.83 | – |
| CCOc1ccccc1/C=N/Nc1nc2ccccc2o1 | – | 12.6 µM (active) |
| CCOc1ccc(C(O)Cc2nc3ccccc3n2C)cc1 (stereo not drawn) | 11.1 | – |
| O=S(=O)(O)c1cc2onnc2c2ccccc12 | 8.72 | – |
| COc1ccc(S(=O)(=O)N2CCOC23CCN(S(=O)(=O)c2ccc([N+](=O)[O-])cc2)CC3)cc1 | -26.6 | – |
| CC/C(=N\NC(=S)NC(C)C)c1ccc(OC(F)F)cc1 | – | 10 µM (active) |
| CNS(=O)(=O)c1cccc(C(=O)NC2CCCc3ccccc32)c1 (stereo not drawn) | -13.6 | – |
| CN(C)C(=O)Oc1ccc2c(c1)O/C(=C\c1ccccc1)C2=O | -25.2 | – |
| Cc1nn(-c2ccccc2)c(C)c1C(=O)OCC(=O)NC(=O)NC1CCCCC1 | -6.4 | – |
| CC(C)(C)C(=O)Nc1ccc(C(=O)N/N=C/c2ccccc2OC(=O)c2ccc(Cl)cc2Cl)cc1 | – | 10 µM (active) |
| CC(=O)Nc1ccc(NC(=O)CSc2ncnc3c2cnn3Cc2ccccc2)cc1 | -2.76 | – |
| CCOc1ccc(NC(=O)Nc2cc(C)ccc2OC)cc1 | – | 11.2 µM (active) |
| OCC1(CCc2ccccc2)CCN(Cc2ccc3nsnc3c2)CC1 | 6.6 | – |
| COc1ccccc1N1CC(O)=C(c2nc3ccccc3s2)C1=N | – | 11.2 µM (active) |
| CCn1c(COc2ccccc2)nnc1SCC(=O)Nc1ccc2c(c1)OCCO2 | 6 | – |
| CC1CCCCC12NC(=O)N(CC(=O)N1CCN(c3ccccc3)CC1)C2=O (stereo not drawn) | -9.42 | – |
| CC(C)(C)NCCCOc1ccc(Cl)cc1C(C)(C)C | – | 5.01 µM (active) |
| CC(C)N(Cc1ccccc1)C(=S)Nc1ccc(OC(F)F)cc1 | -13.6 | – |
